# In article PMC13423814:
# How the values were obtained:
# Details in all cases: DSSO, in cells
# MYBBP1A = MYBBP1A (UniProt Q9BQG0)
# RPL7L1 = RPL7L1 (UniProt Q6DKI1)
# SERBP1 = SERBP1 (UniProt Q8NC51)
# MYDGF = MYDGF (UniProt Q969H8)
# MYEF2 = MYEF2 (UniProt Q9P2K5)
# MYL6 = MYL6 (UniProt P60660)
# MYO18A = MYO18A (UniProt Q92614)
# NAA15 = NAA15 (UniProt Q9BXJ9)
# NAT10 = NAT10 (UniProt Q9H0A0)
# NCAPH = NCAPH (UniProt Q15003)
# NCBP1 = NCBP1 (UniProt Q09161)
# NDRG1 = NDRG1 (UniProt Q92597)
# NDUFA12 = NDUFA12 (UniProt Q9UI09)
# NDUFS1 = NDUFS1 (UniProt P28331)
# NIPSNAP1 = NIPSNAP1 (UniProt Q9BPW8)
# NOC3L = NOC3L (UniProt Q8WTT2)
# NOL7 = NOL7 (UniProt Q9UMY1)
# NOLC1 = NOLC1 (UniProt Q14978)
# UTP11 = UTP11 (UniProt Q9Y3A2)
# UTP11, sequence (Q9Y3A2 whole entry): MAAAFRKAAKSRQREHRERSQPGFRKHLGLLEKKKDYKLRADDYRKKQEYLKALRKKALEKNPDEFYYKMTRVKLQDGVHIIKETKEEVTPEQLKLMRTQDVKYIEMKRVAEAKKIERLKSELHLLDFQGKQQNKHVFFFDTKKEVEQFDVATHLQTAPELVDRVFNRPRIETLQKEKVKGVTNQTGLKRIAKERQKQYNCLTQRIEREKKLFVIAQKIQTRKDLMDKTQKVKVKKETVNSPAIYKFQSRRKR
# NOP16 = NOP16 (UniProt Q9Y3C1)
# NOP53 = NOP53 (UniProt Q9NZM5)
# NUCB2 = NUCB2 (UniProt P80303)
# NUP160 = NUP160 (UniProt Q12769)
# NUP205 = NUP205 (UniProt Q92621)
# NUP58 = NUP58 (UniProt Q9BVL2)
# NUP93 = NUP93 (UniProt Q8N1F7)
# P4HA1 = P4HA1 (UniProt P13674)
# PDIA3 = PDIA3 (UniProt P30101)
# PPIB = PPIB (UniProt P23284)
# P4HB = P4HB (UniProt P07237)
# P4HB, sequence (P07237 whole entry): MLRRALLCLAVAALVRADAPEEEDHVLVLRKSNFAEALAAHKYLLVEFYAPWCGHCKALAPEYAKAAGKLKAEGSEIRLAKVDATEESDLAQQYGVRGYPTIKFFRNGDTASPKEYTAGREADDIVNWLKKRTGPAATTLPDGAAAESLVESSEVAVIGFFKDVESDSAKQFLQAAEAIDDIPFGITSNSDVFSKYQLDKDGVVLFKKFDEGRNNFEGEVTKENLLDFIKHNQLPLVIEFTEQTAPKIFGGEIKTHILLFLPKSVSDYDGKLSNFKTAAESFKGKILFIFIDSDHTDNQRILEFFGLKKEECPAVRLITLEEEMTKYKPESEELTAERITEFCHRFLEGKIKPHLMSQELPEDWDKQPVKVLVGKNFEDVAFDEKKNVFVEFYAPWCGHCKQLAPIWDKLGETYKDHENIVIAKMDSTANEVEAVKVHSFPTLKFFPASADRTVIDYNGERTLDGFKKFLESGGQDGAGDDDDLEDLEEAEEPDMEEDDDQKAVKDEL
# PA2G4 = PA2G4 (UniProt Q9UQ80)
# PAM16 = PAM16 (UniProt Q9Y3D7)
# PAM16, sequence (Q9Y3D7 whole entry): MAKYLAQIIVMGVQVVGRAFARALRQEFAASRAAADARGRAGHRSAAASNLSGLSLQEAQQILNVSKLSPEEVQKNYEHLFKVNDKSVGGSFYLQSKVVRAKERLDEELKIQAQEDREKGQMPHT
# FBL, P22087, sequence (P22087 whole entry): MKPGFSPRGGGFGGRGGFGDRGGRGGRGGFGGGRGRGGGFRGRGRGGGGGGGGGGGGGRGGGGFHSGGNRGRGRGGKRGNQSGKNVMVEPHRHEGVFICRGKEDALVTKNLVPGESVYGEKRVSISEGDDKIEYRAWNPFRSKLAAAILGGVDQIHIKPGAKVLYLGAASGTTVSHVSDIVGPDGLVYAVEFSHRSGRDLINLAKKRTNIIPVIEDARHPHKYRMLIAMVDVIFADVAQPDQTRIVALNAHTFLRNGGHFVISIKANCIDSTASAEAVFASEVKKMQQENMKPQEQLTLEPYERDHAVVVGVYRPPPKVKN
# P4HB, P07237, sequence (P07237 whole entry): as the sequence (P07237 whole entry) above
# MYH9, P35579, sequence (P35579 whole entry): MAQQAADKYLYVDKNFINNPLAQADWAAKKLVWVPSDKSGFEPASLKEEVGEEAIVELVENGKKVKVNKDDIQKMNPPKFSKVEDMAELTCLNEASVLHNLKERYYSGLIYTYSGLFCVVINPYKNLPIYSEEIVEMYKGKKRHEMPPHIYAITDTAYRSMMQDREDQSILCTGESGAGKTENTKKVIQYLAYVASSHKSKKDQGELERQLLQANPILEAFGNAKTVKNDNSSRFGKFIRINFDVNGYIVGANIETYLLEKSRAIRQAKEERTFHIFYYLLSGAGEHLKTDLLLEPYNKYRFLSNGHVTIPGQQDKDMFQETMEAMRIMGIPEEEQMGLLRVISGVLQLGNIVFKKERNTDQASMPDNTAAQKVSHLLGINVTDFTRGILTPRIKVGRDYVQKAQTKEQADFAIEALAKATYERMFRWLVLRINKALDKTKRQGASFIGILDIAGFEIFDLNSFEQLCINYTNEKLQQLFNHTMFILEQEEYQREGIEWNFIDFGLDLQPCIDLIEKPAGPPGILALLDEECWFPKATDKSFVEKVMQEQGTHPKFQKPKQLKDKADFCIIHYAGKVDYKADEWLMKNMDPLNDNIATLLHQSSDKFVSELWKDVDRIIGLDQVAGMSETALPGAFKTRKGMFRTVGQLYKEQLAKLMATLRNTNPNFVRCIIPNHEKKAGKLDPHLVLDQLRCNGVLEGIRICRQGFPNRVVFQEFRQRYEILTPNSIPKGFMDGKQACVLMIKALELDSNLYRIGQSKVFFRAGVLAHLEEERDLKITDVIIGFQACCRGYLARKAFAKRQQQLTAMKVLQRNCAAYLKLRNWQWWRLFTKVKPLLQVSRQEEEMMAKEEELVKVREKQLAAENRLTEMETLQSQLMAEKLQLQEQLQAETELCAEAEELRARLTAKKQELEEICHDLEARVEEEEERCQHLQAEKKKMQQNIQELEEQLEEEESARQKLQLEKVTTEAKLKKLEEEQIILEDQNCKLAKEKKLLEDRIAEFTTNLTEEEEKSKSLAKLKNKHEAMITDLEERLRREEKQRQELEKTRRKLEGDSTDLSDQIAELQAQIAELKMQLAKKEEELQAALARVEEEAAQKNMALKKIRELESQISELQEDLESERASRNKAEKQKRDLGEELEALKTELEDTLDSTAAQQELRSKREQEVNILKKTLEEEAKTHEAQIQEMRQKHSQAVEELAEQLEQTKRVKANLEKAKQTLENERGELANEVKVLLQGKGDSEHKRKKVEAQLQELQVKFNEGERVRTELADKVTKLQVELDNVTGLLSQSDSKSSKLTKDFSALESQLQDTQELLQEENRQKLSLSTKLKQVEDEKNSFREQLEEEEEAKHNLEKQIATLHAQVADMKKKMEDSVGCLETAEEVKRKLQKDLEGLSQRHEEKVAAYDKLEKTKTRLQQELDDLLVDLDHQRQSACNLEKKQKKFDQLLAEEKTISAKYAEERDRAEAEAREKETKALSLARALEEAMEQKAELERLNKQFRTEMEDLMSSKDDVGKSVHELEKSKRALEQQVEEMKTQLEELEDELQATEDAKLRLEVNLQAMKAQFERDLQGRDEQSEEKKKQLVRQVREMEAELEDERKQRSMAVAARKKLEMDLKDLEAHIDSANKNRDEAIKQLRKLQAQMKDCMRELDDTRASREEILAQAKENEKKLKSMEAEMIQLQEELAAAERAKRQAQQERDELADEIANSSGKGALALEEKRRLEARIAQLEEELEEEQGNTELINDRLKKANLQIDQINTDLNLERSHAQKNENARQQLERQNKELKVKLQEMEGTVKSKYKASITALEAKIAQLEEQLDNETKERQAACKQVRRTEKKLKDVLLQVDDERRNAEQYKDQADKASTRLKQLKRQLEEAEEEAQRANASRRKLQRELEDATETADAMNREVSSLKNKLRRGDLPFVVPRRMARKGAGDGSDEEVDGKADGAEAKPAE
# NUP98, P52948, sequence (P52948 whole entry): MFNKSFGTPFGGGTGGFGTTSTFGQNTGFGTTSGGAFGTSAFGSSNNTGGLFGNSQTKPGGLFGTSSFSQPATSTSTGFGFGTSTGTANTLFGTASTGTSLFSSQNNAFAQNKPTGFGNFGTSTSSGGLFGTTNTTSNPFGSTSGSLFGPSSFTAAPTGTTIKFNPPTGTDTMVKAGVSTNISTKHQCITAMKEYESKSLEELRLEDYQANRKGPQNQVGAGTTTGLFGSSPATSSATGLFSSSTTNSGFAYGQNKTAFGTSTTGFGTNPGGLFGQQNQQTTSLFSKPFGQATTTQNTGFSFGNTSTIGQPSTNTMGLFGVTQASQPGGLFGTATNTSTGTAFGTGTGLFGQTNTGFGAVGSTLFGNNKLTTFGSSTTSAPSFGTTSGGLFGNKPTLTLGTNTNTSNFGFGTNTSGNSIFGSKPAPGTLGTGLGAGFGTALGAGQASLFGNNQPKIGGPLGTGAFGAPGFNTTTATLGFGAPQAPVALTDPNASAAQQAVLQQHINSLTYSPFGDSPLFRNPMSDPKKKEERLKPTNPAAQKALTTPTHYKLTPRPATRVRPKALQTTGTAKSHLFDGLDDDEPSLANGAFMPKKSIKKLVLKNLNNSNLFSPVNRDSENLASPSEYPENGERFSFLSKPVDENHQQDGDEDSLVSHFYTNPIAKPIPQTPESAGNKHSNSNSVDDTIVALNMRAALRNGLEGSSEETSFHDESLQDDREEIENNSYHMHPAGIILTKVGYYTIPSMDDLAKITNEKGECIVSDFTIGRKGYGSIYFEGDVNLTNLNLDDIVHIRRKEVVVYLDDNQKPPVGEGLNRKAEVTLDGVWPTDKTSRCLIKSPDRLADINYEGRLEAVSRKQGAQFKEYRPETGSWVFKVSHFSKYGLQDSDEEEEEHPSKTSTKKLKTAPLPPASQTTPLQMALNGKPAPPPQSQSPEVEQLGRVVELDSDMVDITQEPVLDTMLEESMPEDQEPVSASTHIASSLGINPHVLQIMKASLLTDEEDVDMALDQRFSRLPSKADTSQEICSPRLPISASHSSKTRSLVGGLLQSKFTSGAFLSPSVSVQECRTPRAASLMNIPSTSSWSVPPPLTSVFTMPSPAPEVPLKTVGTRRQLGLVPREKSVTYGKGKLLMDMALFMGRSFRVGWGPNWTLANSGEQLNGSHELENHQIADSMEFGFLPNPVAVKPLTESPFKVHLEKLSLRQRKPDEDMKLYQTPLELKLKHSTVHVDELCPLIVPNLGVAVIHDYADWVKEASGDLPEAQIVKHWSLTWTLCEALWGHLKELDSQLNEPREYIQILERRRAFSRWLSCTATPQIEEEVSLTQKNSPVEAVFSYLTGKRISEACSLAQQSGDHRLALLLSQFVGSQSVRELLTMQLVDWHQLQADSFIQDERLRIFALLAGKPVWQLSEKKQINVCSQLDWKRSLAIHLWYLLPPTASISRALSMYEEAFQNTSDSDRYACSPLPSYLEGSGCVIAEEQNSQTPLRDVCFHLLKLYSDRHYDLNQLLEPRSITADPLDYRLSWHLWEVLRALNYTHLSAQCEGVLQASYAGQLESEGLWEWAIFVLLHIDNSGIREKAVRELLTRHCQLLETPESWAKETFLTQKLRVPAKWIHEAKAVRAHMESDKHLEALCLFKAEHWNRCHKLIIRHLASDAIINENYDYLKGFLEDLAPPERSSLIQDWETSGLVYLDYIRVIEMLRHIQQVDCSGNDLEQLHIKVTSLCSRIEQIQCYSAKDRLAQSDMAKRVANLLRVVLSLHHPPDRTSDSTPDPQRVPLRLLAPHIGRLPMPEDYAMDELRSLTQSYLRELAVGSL
substance,measurement,setting,value
"RPL27, P61353",cross-linked residues,MYBBP1A,K59 - T987
same,cross-linked residues,RPL7L1,K59 - K36
same,cross-linked residues,SERBP1,K93 - K39
"PRKCSH, P14314",cross-linked residues,MYDGF,K436 - K161
"HNRNPM, P52272",cross-linked residues,MYEF2,K381 - K323
"MYH9, P35579",cross-linked residues,MYL6,K1459 - K81
same,cross-linked residues,MYO18A,K1867 - K1727
"RPL6, Q02878",cross-linked residues,NAA15,K100 - K590
"BMS1, Q14692",cross-linked residues,NAT10,S398 - K689
"SMC2, O95347",cross-linked residues,NCAPH,K177 - K152
"NCBP2, P52298",cross-linked residues,NCBP1,K7 - K17
"ATP1A1, P05023",cross-linked residues,NDRG1,K444 - K280
"NDUFA7, O95182",cross-linked residues,NDUFA12,S32 - K101
"NDUFA2, O43678",cross-linked residues,NDUFS1,K98 - K531
"NIPSNAP2, O75323",cross-linked residues,NIPSNAP1,K148 - K279
"DDX54, Q8TDD1",cross-linked residues,NOC3L,Y763 - K436
"FBL, P22087",cross-linked residues,NOL7,K102 - K121
same,cross-linked residues,NOLC1,K102 - K647
same,cross-linked residues,UTP11,K102 - K197
"RPL7A, P62424",cross-linked residues,NOP16,K125 - K138
same,cross-linked residues,NOP53,K125 - K157
same,cross-linked residues,SERBP1,K20 - K39
"TMED10, P49755",cross-linked residues,NUCB2,K140 - K281
"NUP98, P52948",cross-linked residues,NUP160,K1749 - K1096
same,cross-linked residues,NUP205,K563 - K1881
"NUP62, P37198",cross-linked residues,NUP58,K371 - K288
"NUP155, O75694",cross-linked residues,NUP93,K1069 - K243
"P4HB, P07237",cross-linked residues,P4HA1,K65 - K442
same,cross-linked residues,PDIA3,K71 - K494
same,cross-linked residues,PPIB,S32 - K186
"P4HA2, O15460",cross-linked residues,P4HB,K300 - K409
"RPL35, P42766",cross-linked residues,PA2G4,K43 - K238
"DNAJC19, Q96DA6",cross-linked residues,PAM16,K93 - K82
